Results on twelve molecules are retold here after PubChem BioAssay (NCI).

Holding throughout (experiment): NCI-60 one-dose screen, 48 h (100 = growth as untreated, 0 = no growth, -100 = all killed)
What all share (settings): 10 µM unless noted

The subject of test [1] is SK-MEL-2 melanoma.
For test [2], the system named is EKVX NSCLC.
Test [3] deals with SN12C renal.
Test [4] concerns UO-31 renal.
The subject of test [5] is TK-10 renal.
In test [6] the test system is ACHN renal.
For test [7], the system named is A498 renal.
For test [8], the system named is CCRF-CEM leukemia.
Test [9] concerns MOLT-4 leukemia.
Test [10] concerns SR leukemia.

About 83,000 compounds went through this panel and 20% of them were active in at least one assay; those are over-represented in the sample as a whole.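 Results are percent growth after 48 hours of single-concentration exposure. 100 means growth as in untreated cells, lower positive values show inhibition; negative values down to -100 show cell death.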 Values without a mark were called inactive. Active and inactive are the calls of the source. How the source made its calls: active means growth percent below 10; inactive means the rest.

Consider `COc1ccc2nc(-c3ccc(OC)c(OC)c3)cc(-c3nnc(SCC(=O)Nc4ccc(C(C)=O)cc4)o3)c2c1`, for which the growth in test [1] is 100%; in [2] it was 108%; in test [3] it was 98.8%; in test [4], 91.7%; in test [5], 109%; in test [6], 101%. Further, the growth in [7] was 93.6%; in test [8], 94.8%; in [9] it was 95.5%; in test [10], 88.8%.
Consider `O=C(/C(=C/c1ccc([N+](=O)[O-])cc1)SCc1ccc(F)cc1)c1ccc(Cl)cc1`, for which the growth in test [1] is 88.5%; in test [2], 57.7%; in test [3], 56%; in test [4] it was 44.8%; in test [5], 97.2%; in test [6], 60.7%. Also, the growth was 70.9% in test [7], 6.19% (active) in test [8], 7.7% (active) in test [9] and 0.0981% (active) in test [10].
Consider `C=C(C)[C@@H]1CC[C@]2(C(=O)O)CC[C@]3(C)[C@H](CC[C@@H]4[C@@]5(C)C[C@@H](CC#Cc6ccc(Cl)cc6)C(=O)C(C)(C)[C@@H]5CC[C@]43C)[C@@H]12`, for which the growth was -18.9% (active) in test [1]; 40% in [2]; 27.8% in test [3]; 60.5% in test [4]; 59.7% in test [5]; 48.2% in test [6]. Besides, the growth was -15.1% (active) in test [7], 27.9% in test [8], 26.7% in test [9] and 49.9% in test [10].
In the case of `CC1CCN(CCCCCOc2ccc3oc4ccccc4c(=O)c3c2)CC1`, the growth in [1] is 102%; in test [2], 89%; in test [3], 69.3%; in test [4], 63.1%; in [5], 71.4%; in [6] it was 95.3%. In addition, the growth in [8] is 77.1%; in test [9] it was 53.2%; in test [10], 47.5%.
For the molecule `Cc1cc(C)nc(NS(=O)(=O)c2ccc(Nc3ccc4c5c(n(CCCN(C)C)c(=O)c4c3)-c3ccccc3C5=O)cc2)n1`, the growth is 108% in test [1]; 90.5% in test [2]; 85% in [3]; 88.9% in test [4]; 87.9% in [5]; 89.7% in [6]. Further, the growth is 90.7% in test [7], 42.2% in [8], 15.2% in test [9] and 23.4% in [10].
For `C#C[C@@]1(O)[C@@H](CO)O[C@@H](n2ccc3c(N)ncnc32)[C@@H]1O`, the growth in test [1] is -8.72% (active); in test [2] it was -4.75% (active); in [3], -12.3% (active); in [4], -14.7% (active); in test [5] it was 3.25% (active); in [6] it was 3.47% (active). Moreover, the growth in [7] is -53.2% (active); in test [8] it was 13.3%; in test [9], -1.22% (active); in test [10], 12.1%.
`Cc1nccc2c3ccc(OCc4cn(-c5ccc(Br)cc5)nn4)cc3n(CC(C)C)c12`: the growth in test [1] was 53%; in [2], 59.5%; in [3], 61.5%; in test [4], 38.4%; in test [5], 41.1%; in test [6], 61.9%. For the same molecule, the growth was 53% in [7], 35.1% in [8], 2.93% (active) in [9] and -13.9% (active) in [10].
Consider `Cc1c(Cl)cccc1NC(=O)c1sc2nc3c(cc2c1N)CN(Cc1ccccc1)CC3`, for which the growth was 31.4% in [1]; 55.5% in test [2]; 59.2% in test [3]; 58% in test [4]; 75% in [5]; 56.4% in [6]. Besides, the growth is 36.6% in [7], 14.5% in test [8], 22.9% in test [9] and 16.9% in test [10].
For `c1ccc(-c2n(Cc3ccc4ccccc4n3)cc[n+]2Cc2ccc3ccccc3c2)cc1`, the growth in [1] was -27% (active); in [2] it was 38.4%; in test [3], 4.45% (active); in [4] it was 54.6%; in test [5], -0.737% (active); in [6] it was 63.8%. In addition, the growth in test [7] is -2.66% (active); in test [8], 4.04% (active); in [9], 2.42% (active); in test [10], -27.4% (active).
`FC(F)(F)c1ccc2c(Nc3cccc(C4CC(c5ccccc5)=NN4c4ccc(Cl)cc4)c3)ccnc2c1` (centres undefined): the growth in [1] is 87.2%; in [2], 82.6%; in test [3] it was 37.7%; in test [4], 35.9%; in [5], 82.3%; in test [6], 73.3%. Besides, the growth in test [7] is 66.3%; in [8], 3.45% (active); in [9], 4.86% (active); in [10], -10.9% (active).
`COc1ccc(/C=C(/C(=O)N2CCCC2)c2cc(OC)c(OC)c(OC)c2)cc1`: the growth in test [1] is 64.3%; in test [2] it was 73.1%; in [3], 48.1%; in [4], 44.5%; in test [5], 71.3%; in [6] it was 54.5%. The growth is 13.4% in [7], 14% in test [8], 32.6% in test [9] and 19.7% in [10].
Turning to `COc1ccc(-c2[nH]c3ccc(OC)cc3c2C=C(C#N)C#N)cc1`, the growth in [1] was 34.3%; in test [2], 36.5%; in test [3], 63.1%; in [4], 50.1%; in [5], 70.4%; in test [6], 63.9%. The growth in test [7] was 52.6%; in test [8], 11.1%; in test [9], 27.3%; in test [10], -3.05% (active).
